# Data: the supplement of paper PMC10412459
# Test system: K562 SF3B1 K700E vs K562 SF3B1 WT
# Assay: surviving fraction ratio K562 SF3B1 K700E / K562 SF3B1 WT (each relative to DMSO); higher = less selective killing of SF3B1 K700E cells
# Details: 5 days
# Procedure: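 Drug-sensitivity screen of an in-house 80-compound library in isogenic K562 SF3B1 K700E versus SF3B1 WT cells. 250 cells/well in 384-well plates were exposed 24 h after seeding to 0.5-1000 nM compound for 5 days, and viability was read by CellTiter-Glo. Surviving fraction is relative to DMSO, and the value is the ratio of surviving fraction in K700E to WT cells; the paper calls ratio <0.6 with P<0.01 selective.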
SMILES,surviving fraction ratio K562 SF3B1 K700E / K562 SF3B1 WT (0.1nM),surviving fraction ratio K562 SF3B1 K700E / K562 SF3B1 WT (0.2nM),surviving fraction ratio K562 SF3B1 K700E / K562 SF3B1 WT (1nM),surviving fraction ratio K562 SF3B1 K700E / K562 SF3B1 WT (2nM),surviving fraction ratio K562 SF3B1 K700E / K562 SF3B1 WT (10nM),surviving fraction ratio K562 SF3B1 K700E / K562 SF3B1 WT (20nM),surviving fraction ratio K562 SF3B1 K700E / K562 SF3B1 WT (100nM),surviving fraction ratio K562 SF3B1 K700E / K562 SF3B1 WT (200nM),surviving fraction ratio K562 SF3B1 K700E / K562 SF3B1 WT (0.5nM),surviving fraction ratio K562 SF3B1 K700E / K562 SF3B1 WT (5nM),surviving fraction ratio K562 SF3B1 K700E / K562 SF3B1 WT (50nM),surviving fraction ratio K562 SF3B1 K700E / K562 SF3B1 WT (500nM),surviving fraction ratio K562 SF3B1 K700E / K562 SF3B1 WT (1000nM)
C[C@]12O[C@H](C[C@]1(O)CO)n1c3ccccc3c3c4c(c5c6ccccc6n2c5c31)CNC4=O [lestaurtinib],0.691,0.885,0.8,0.895,0.877,0.855,0.823,0.907,,,,,
Cc1ccc(NC(=O)c2ccc(CN3CCN(C)CC3)cc2)cc1Nc1nccc(-c2cccnc2)n1 [imatinibmesylate],,,0.74,,0.692,,0.617,,0.696,0.733,0.55,1.5,1.1
Cc1nc(Nc2n[nH]c3c2CN(C(=O)N[C@H](CN(C)C)c2ccccc2)C3(C)C)c2sccc2n1,,,0.858,,1.34,,1.69,,0.912,1.09,1.76,1.98,1.69
Cc1cn(-c2cc(NC(=O)c3ccc(C)c(Nc4nccc(-c5cccnc5)n4)c3)cc(C(F)(F)F)c2)cn1 [nilotinib],,,0.742,,0.816,,1.48,,0.834,0.537,1.47,1.53,1.51
C=CC(=O)Nc1cc2c(Nc3ccc(F)c(Cl)c3)ncnc2cc1OCCCN1CCOCC1 [canertinib],,,0.878,,0.888,,0.79,,0.814,0.921,0.721,0.72,0.639
